Screening results deposited in PubChem BioAssay by The Scripps Research Institute Molecular Screening Center.
Hits are enriched below; roughly 4.8% of the tested compounds scored in any of these assays.
SMARCA2 act = SMARCA2 (BRM) function activators, primary screen, cell-based, luminescence, high throughput. 370,000 compounds, 1% hits. MG213 cells, MMTV-luciferase reporter, dexamethasone, overnight. activation, % at 9.1 µM; in the data active = activation above about 7.8%;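 also: 0% = vehicle wells and 100% = reference activator wells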
DAX1 inh-1 = DAX1 (NR0B1) inhibitors on StAR promoter, primary screen, cell-based, luminescence, SF-1 (NR5A1), full-length DAX-1 | HEK293T StAR-luciferase reporter, SF-1/DAX-1 repression relief | inhibition, % at 6.8 µM | AID 652010, 2013 | 370,000 compounds, 1.1% hits;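 active = inhibition above the mean over all tested compounds plus 3 SD, cut at about 3.6% in these data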;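 also: 0% = DAX-1 cells with DMSO and 100% = cells lacking DAX-1 with DMSO; higher inhibition means more luminescence from relief of DAX-1 repression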
ssDAF12 agonist = S. stercoralis DAF-12 nuclear receptor activators, primary screen, cell-based, luminescence, HEK293, GRIP1 co-expression, lit1-tk-luc; Nuclear hormone receptor DAF-12 (Strongyloides stercoralis); HEK293 ssDAF-12/GRIP1 lit1-tk-luc reporter; % of 3 µM dafachronic acid response; activation, % at 6.8 µM; 370,000 compounds, 1% hits;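 active = activation above the mean over all tested compounds plus 3 SD, cut at about 0.9% in these data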;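 also: 0% = DMSO-only wells and 100% = 3 µM delta7-dafachronic acid wells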
hcDAF-12 act = H. contortus DAF-12 nuclear receptor activators, primary screen, cell-based, luminescence, HEK293, lit1-tk-luc reporter; HEK293 hcDAF-12 lit1-tk-luc reporter; 0% DMSO, 100% Δ7-dafachronic acid; activation, % at 6.8 µM; 370,000 compounds, 1.4% hits; AID 652067, 2013;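 active = activation above the mean of all tested compounds plus 3 SD, cut at about 5.5% in these data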;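 also: 100% = response to 3 µM Δ7-dafachronic acid high control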
DAX1 inh-2 = DAX1 (NR0B1) inhibitors, primary screen, cell-based, HEK293, Gal4-DAX1, luciferase luminescence | Nuclear receptor subfamily 0 group B member 1 (Homo sapiens), P51843 | HEK293 Gal4-DAX1 luciferase reporter | inhibition, % at 6.75 µM | 340,000 compounds, 0.99% hits;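 active = inhibition above the mean over all tested compounds plus 3 SD, cut at about 4.2% in these data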;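 also: 0% = DAX1-transfected cells with DMSO and 100% = empty-vector control cells with DMSO; inhibition shows as a rise in luminescence from relieved DAX1 repression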
Target sequence (P51843 207-470 limits assumed): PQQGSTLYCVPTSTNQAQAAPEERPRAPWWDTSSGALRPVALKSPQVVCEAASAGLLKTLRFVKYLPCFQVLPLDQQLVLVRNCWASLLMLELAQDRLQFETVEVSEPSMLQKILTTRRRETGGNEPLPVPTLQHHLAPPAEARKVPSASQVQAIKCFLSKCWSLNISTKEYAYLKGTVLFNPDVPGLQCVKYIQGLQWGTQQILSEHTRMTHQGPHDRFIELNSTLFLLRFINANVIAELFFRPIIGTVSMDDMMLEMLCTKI
hgDAF-12 ag = H. glycines DAF-12 receptor agonists, primary screen, cell-based, luminescence, HEK293, GAL4 fusion, UAS-luciferase; Nuclear hormone receptor DAF-12 (Heterodera glycines), GAL4 fusion; HEK293 GAL4-hgDAF12 UAS-luciferase reporter, agonist luminescence; normalized to butyrate control; activation, % at 6.8 µM; 370,000 compounds, 1.8% hits;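 active = activation above a cutoff set at the mean of all screened compounds plus 3 SD, cut at about 10% in these data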;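 also: 0% = DMSO wells and 100% = sodium butyrate wells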
hgDAF12 ag = H. glycines DAF-12 receptor agonists, confirmation, cell-based, luminescence, HEK293, GAL4-LBD fusion; shares compounds with hgDAF-12 ag; HEK293 GAL4-hgDAF12 luciferase reporter, agonist mode; percent of butyrate response; activation, % at 6.8 µM; 3,300 compounds, 80% hits; AID 743050, 2013;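 active = mean activation over triplicate wells above the hit cutoff derived from the earlier primary screen, cut at about 11% in these data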;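 also: 0% = DMSO low control and 100% = 2 mM sodium butyrate high control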
LXRb DAF12 ctr = LXR agonists, Gal4 luciferase reporter, confirmation, counter-screen for hgDAF-12 agonist project, cell-based, luminescence, HEK293, H. glycines campaign; shares compounds with hgDAF-12 ag; 24 h; activation, % at 6.8 µM; 3,300 tested, under 10 active; AID 743051, 2013;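 active = mean activation of the triplicate above a set limit carried over from the primary screen, none filed active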
Target sequence (P55055 whole entry, looked up, the tested form may be a part): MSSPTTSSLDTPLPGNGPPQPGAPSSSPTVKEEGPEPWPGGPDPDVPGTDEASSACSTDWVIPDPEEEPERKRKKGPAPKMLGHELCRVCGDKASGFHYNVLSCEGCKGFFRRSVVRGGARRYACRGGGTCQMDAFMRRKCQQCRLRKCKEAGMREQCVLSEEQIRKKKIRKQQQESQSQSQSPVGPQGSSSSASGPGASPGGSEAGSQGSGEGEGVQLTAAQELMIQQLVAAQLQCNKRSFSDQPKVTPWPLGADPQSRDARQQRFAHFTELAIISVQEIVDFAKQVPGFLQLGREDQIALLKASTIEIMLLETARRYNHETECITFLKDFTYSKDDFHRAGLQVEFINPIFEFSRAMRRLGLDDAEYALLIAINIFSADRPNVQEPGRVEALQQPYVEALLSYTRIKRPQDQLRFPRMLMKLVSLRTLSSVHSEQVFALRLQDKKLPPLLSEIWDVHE
An asterisk follows results filed as active; x = no result given.

SMILES | SMARCA2 act | DAX1 inh-1 | ssDAF12 agonist | hcDAF-12 act | DAX1 inh-2 | hgDAF-12 ag | hgDAF12 ag | LXRb DAF12 ctr
CNc1ccccc1C(C)(C)c1cc(-c2cccc(Br)c2)no1 | -4.8 | -1.5 | -2.1 | -3.2 | -1.7 | -4.0 | x | x
COc1ccc(C(=O)NN=C2CCCC2)cc1 | 0.7 | -0.3 | -1.4 | 1.2 | 2.3 | 3.0 | x | x
c1ccc(CSc2ccc(-c3cccs3)nn2)cc1 | 4.0 | 4.3* | 0.7 | 3.0 | 1.3 | 14.4* | 15.3* | 0.5
CC(C)(C)c1ccc(/C=C/C(=O)Nc2cccnc2)cc1 | 2.8 | 2.2 | -0.2 | 3.6 | 2.1 | 15.7* | 13.5* | 0.8
CN(C)c1ccc(/C=C/C(=O)c2ccc(O)cc2)cc1 | 4.0 | 3.7* | -0.1 | 4.0 | 5.5* | 19.2* | 14.4* | 0.7
Cc1ccc(/C=N\NC(=O)c2cc(OCC(F)(F)F)ccc2OCC(F)(F)F)cc1 | -0.5 | -0.1 | -1.4 | -1.4 | -0.1 | -0.4 | x | x
CC[n+]1c(/C=C/c2ccc(OC(C)=O)c(OC)c2)ccc2ccccc21 | 7.4 | 1.8 | -0.5 | -0.8 | 1.5 | 6.5 | x | x
Cc1ccc(-c2nc3ccc(C)cn3c2Cc2cccc(F)c2)cc1 | 5.9 | 3.6* | 0.0 | 3.5 | x | 14.7* | 5.1 | 0.2
COc1ccc(S(=O)(=O)N2CCCCCC2)cc1 | -3.3 | 0.5 | -1.4 | -0.8 | 1.2 | 0.4 | x | x
O=C(NCC1CCCO1)c1cc(-c2ccccc2)on1 (stereo not given) | 1.1 | 2.2 | 0.3 | 6.5* | 4.3* | 42.0* | 48.4* | 0.6
Cc1ccc(NC(=O)COC(=O)CCC(=O)c2ccc(Cl)cc2)cc1S(=O)(=O)N(C)C | -1.2 | 0.3 | -0.6 | 0.6 | 0.9 | -0.4 | x | x
COc1ccccc1C1=NOC(COC(=O)c2ccc(Br)cc2)C1 (stereo not given) | 2.2 | -0.1 | -1.4 | 0.1 | -0.7 | -0.6 | x | x
COc1ccc(Cc2c(-c3ccc(F)cc3)nc3ccc(Br)cn23)c(C)c1 | 2.0 | 0.2 | 0.4 | 2.4 | x | 13.6* | 7.6 | 0.4
CCC(C)c1ccc(OCc2ccc(C(=O)OC)o2)cc1 (stereo not given) | -0.8 | 3.2 | 1.0* | 4.5 | 3.8 | 15.2* | 17.8* | 0.7
Cc1cc(C(=O)Nc2c(C)cccc2C)n(-c2ccccc2)n1 | 2.4 | -0.4 | -1.9 | 0.3 | 0.6 | -2.6 | x | x
CCCc1cc(C(=O)Nc2cc(Br)ccc2O)no1 | 2.3 | -1.3 | -1.5 | 2.6 | -0.5 | 14.9* | 5.9 | 0.3
COc1ccc(-c2nnc(SCC(=O)c3ccc[nH]3)o2)cc1 | 5.1 | 2.8 | 0.9 | 5.0 | 0.2 | 14.2* | 15.4* | 0.8
O=C(Nc1nc2ccc(Cl)cc2s1)c1ccc(Br)o1 | 4.5 | 0.7 | -1.1 | 0.1 | 1.1 | 5.7 | x | x
Clc1c(CSc2nc3ccccc3o2)nc2sccn12 | 1.1 | 4.1* | 0.5 | 4.6 | 3.0 | 24.4* | 20.1* | 0.6
CN1C(=O)CC(Sc2ccccc2C(=O)O)C1=O (stereo not given) | -0.9 | 0.7 | -1.0 | 1.9 | 0.8 | 1.9 | x | x
N#C/C(=C(/O)CN1CCCCC1)c1nc(-c2ccc(Cl)cc2)cs1 | 3.0 | 1.3 | -0.3 | 4.0 | 1.4 | 3.6 | x | x
CC(C)CC(=O)Nc1ccc2nn(-c3ccccc3)nc2c1 | 0.5 | 3.4 | -0.3 | 3.8 | 3.2 | 14.1* | 16.4* | 0.8
CC(=O)c1ccc(NC(=O)c2cc3ccccc3o2)cc1 | 1.9 | 2.8 | 1.6* | 5.1 | 1.0 | 14.2* | 18.4* | 0.8
Nc1ccc(-c2nc3cc([N+](=O)[O-])ccc3o2)cc1 | 0.7 | 2.5 | 0.7 | 5.7* | 5.7* | 23.6* | 19.6* | 0.9
CC(C)c1ccc(/C=N/NC(=O)c2cccc(Cl)c2)cc1 | 6.6 | 3.4 | -0.1 | 3.3 | 1.4 | 15.1* | 24.2* | 0.7
SMILES | SMARCA2 act | DAX1 inh-1 | ssDAF12 agonist | hcDAF-12 act | DAX1 inh-2 | hgDAF-12 ag | hgDAF12 ag | LXRb DAF12 ctr
Cc1cccc(C(=O)NNS(=O)(=O)c2ccccc2)c1O | 1.6 | 0.9 | -0.3 | 3.3 | 0.3 | -0.6 | x | x
O=C1Cn2c(nc3ccccc32)-c2ccccc2N1 | -2.7 | -0.1 | -1.3 | 0.2 | -1.2 | -1.4 | x | x
O=C(c1ccc(F)cc1)C(CCCCCC(CN1CCOCC1)C(=O)c1ccc(F)cc1)CN1CCOCC1 (stereo not given) | 0.8 | -1.5 | -1.4 | 0.9 | x | -2.2 | x | x
COc1ccccc1C(=O)COC(=O)Cc1n[nH]c(=O)c2ccccc12 | 0.5 | 0.8 | -0.2 | 1.6 | 1.4 | 2.2 | x | x
O=C(NCc1cccs1)c1cc(-c2cccs2)on1 | 1.6 | 1.0 | -0.9 | 1.9 | 0.6 | 15.3* | 15.2* | 0.4
COc1ccccc1NC(=O)C1=C(C)Nc2nc(CCCO)nn2C1c1cccnc1 (stereo not given) | 1.3 | -0.7 | -0.9 | 0.6 | 0.5 | 0.4 | x | x
CCc1ccc(C(=O)Nc2cc(C)ccc2F)s1 | 1.0 | 1.1 | -0.3 | 3.8 | 0.8 | 16.1* | 6.8 | 0.3
CC(C)Oc1cccc(-c2csc(N3CCC(C(N)=O)CC3)n2)c1 | x | x | 0.4 | 2.7 | x | 14.5* | 9.5 | 0.6
O=c1nc(N/N=C/c2c[nH]c3ccccc23)cn[nH]1 | 4.8 | 2.7 | 0.5 | 3.6 | -1.0 | 16.7* | 13.2* | 0.6
COc1ccc(/C=C/C(=O)NC(=S)NNC(=O)c2cccs2)cc1 | 1.4 | 1.0 | -1.3 | 2.1 | 3.1 | 13.3* | 8.3 | 0.0
COCc1cn(-c2nc3ccccc3s2)nn1 | 5.5 | 3.0 | -0.2 | 3.2 | x | 7.5 | x | x
Cc1cnc(NC(=O)c2cncc(Br)c2)s1 | 5.3 | 2.2 | 0.3 | 1.7 | 3.2 | 18.7* | 15.5* | 0.8
COc1ccc(CCC(=O)NNC(=S)NCc2ccc(F)cc2)cc1 | -0.4 | -0.7 | -1.3 | -1.9 | 3.7 | 14.1* | 0.1 | 0.0
NC(=O)c1c(NC(=O)c2cccs2)sc2c1CCCCCC2 | 1.9 | 0.8 | -1.4 | 1.2 | 0.9 | 9.1 | x | x
